# PubChem BioAssay AID1159580 (chemical genetic matrix, 2015)
# Out of some 5,500 compounds screened, about 2,000 (36%) were called active. About 18% were inconclusive and are not listed. The list shows a part of the results. A number with no mark means an inactive call. No stated cut-off is given here; in the data, active means normalized growth mostly below about 0.91 (no sharp cut-off); inconclusive means no clear call, values can overlap the other calls; inactive means mostly above about 0.92.
# Assay: chemical genetic growth profiling, strain panel (AID 1159580);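 further: tested at 20 µM; growth read once vehicle control cultures reached saturation at 30 °C; 1 = growth at the plate median or of vehicle wells; lower values mean less growth of the strain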
# Settings: S. cerevisiae deletion strains, growth OD
# [1] = locus YDL101C, strain DUN1, active compounds read low
# [2] = locus YHR030C, strain SLT2, active compounds read low
smiles,measurement,setting,value
COc1ccccc1NC(=S)N/N=C\c1ccccc1O,normalized growth,"locus YAR019C, strain CDC15, active compounds read low",0.962
same,normalized growth,"locus YBL105C, strain PKC1, active compounds read low",0.968
same,normalized growth,"locus YBR135W, strain CKS1, active compounds read low",0.967
same,normalized growth,"locus YBR136W, strain MEC1, active compounds read low",0.965
same,normalized growth,"locus YBR160W, strain CDC28, active compounds read low",0.967
same,normalized growth,"locus YDL017W, strain CDC7, active compounds read low",0.967
same,normalized growth,"locus YDL028C, strain MPS1, active compounds read low",0.96
same,normalized growth,[1],0.978
same,normalized growth,"locus YDL108W, strain KIN28, active compounds read low",0.954
same,normalized growth,"locus YDL132W, strain cdc53, active compounds read low",0.965
same,normalized growth,"locus YDL214C, strain PRR2, active compounds read low",0.941
same,normalized growth,"locus YDR052C, strain DBF4, active compounds read low",0.973
same,normalized growth,"locus YDR054C, strain cdc34, active compounds read low",0.957
same,normalized growth,"locus YDR226W, strain ADK1, active compounds read low",0.959
same,normalized growth,"locus YDR477W, strain SNF1, active compounds read low",0.938
same,normalized growth,"locus YER123W, strain YCK3, active compounds read low",0.928
same,normalized growth,"locus YER133W, strain GLC7, active compounds read low",0.942
same,normalized growth,"locus YFL009W, strain cdc4, active compounds read low",0.965
same,normalized growth,"locus YFL029C, strain CAK1, active compounds read low",0.953
same,normalized growth,"locus YFR003C, strain YPI1, active compounds read low",0.97
same,normalized growth,"locus YFR019W, strain FAB1, active compounds read low",0.976
same,normalized growth,"locus YFR028C, strain CDC14, active compounds read low",0.966
same,normalized growth,"locus YGR040W, strain KSS1, active compounds read low",0.939
same,normalized growth,"locus YGR052W, strain FMP48, active compounds read low",1.02
same,normalized growth,"locus YGR092W, strain DBF2, active compounds read low",0.891
same,normalized growth,[2],0.903
same,normalized growth,"locus YHR079C, strain IRE1, active compounds read low",0.956
same,normalized growth,"locus YHR082C, strain KSP1, active compounds read low",0.964
same,normalized growth,"locus YHR205W, strain SCH9, active compounds read low",0.98
same,normalized growth,"locus YIL147C, strain SLN1, active compounds read low",0.961
same,normalized growth,"locus YJL095W, strain BCK1, active compounds read low",0.978
same,normalized growth,"locus YJL128C, strain PBS2, active compounds read low",0.957
same,normalized growth,"locus YJL157C, strain FAR1, active compounds read low",0.951
same,normalized growth,"locus YJR016C, strain ILV3, active compounds read low",0.979
same,normalized growth,"locus YJR066W, strain TOR1 (second series), active compounds read low",0.903
same,normalized growth,"locus YJR066W, strain TOR1, active compounds read low",0.942
same,normalized growth,"locus YKL048C, strain ELM1, active compounds read low",0.962
same,normalized growth,"locus YKL067W, strain YNK1, active compounds read low",0.955
same,normalized growth,"locus YKL101W, strain HSL1, active compounds read low",0.948
same,normalized growth,"locus YKL193C, strain SDS22, active compounds read low",0.964
same,normalized growth,"locus YKL203C, strain TOR2, active compounds read low",0.971
same,normalized growth,"locus YLR113W, strain HOG1, active compounds read low",0.955
same,normalized growth,"locus YLR133W, strain CKI1, active compounds read low",0.942
same,normalized growth,"locus YLR403W, strain SFP1, active compounds read low",0.916
same,normalized growth,"locus YML070W, strain DAK1, active compounds read low",0.973
same,normalized growth,"locus YMR001C, strain CDC5, active compounds read low",0.958
same,normalized growth,"locus YMR205C, strain PFK2 (second series), active compounds read low",0.959
same,normalized growth,"locus YMR277W, strain FCP1, active compounds read low",0.966
same,normalized growth,"locus YNL006W, strain LST8, active compounds read low",0.97
same,normalized growth,"locus YNL020C, strain ARK1, active compounds read low",0.955
same,normalized growth,"locus YNL161W, strain CBK1, active compounds read low",0.967
same,normalized growth,"locus YNL183C, strain NPR1, active compounds read low",0.975
same,normalized growth,"locus YNL207W, strain RIO2, active compounds read low",0.97
same,normalized growth,"locus YNL222W, strain SSU72, active compounds read low",0.967
same,normalized growth,"locus YNL307C, strain MCK1 (second series), active compounds read low",0.949
same,normalized growth,"locus YOL078W, strain AVO1, active compounds read low",0.968
same,normalized growth,"locus YOL136C, strain PFK27, active compounds read low",0.967
same,normalized growth,"locus YOR061W, strain CKA2, active compounds read low",0.931
same,normalized growth,"locus YOR119C, strain RIO1, active compounds read low",0.941
same,normalized growth,"locus YOR231W, strain MKK1, active compounds read low",0.967
same,normalized growth,"locus YOR329C, strain SCD5, active compounds read low",0.969
same,normalized growth,"locus YPL031C, strain PHO85, active compounds read low",0.93
same,normalized growth,"locus YPL153C, strain RAD53, active compounds read low",0.937
same,normalized growth,"locus YPL204W, strain HRR25, active compounds read low",0.941
same,normalized growth,"locus YPL209C, strain IPL1, active compounds read low",0.967
same,normalized growth,"locus YPL256C, strain CLN2, active compounds read low",0.929
same,normalized growth,"locus YPR025C, strain CCL1, active compounds read low",0.968
same,normalized growth,"locus YPR106W, strain ISR1, active compounds read low",0.969
same,normalized growth,"locus YPR111W, strain DBF20, active compounds read low",0.978
same,normalized growth,"strain NNK1, active compounds read low",0.986
same,normalized growth,"strain TSCII, active compounds read low",0.969
Cc1cc(Br)c(NC(=O)C(Cl)(Cl)Cl)c(Br)c1,normalized growth,"locus YAL013W, strain DEP1, active compounds read low",0.917 (active)
same,normalized growth,"locus YBR229C, strain ROT2, active compounds read low",0.911 (active)
same,normalized growth,[1],0.936
same,normalized growth,"locus YDR150W, strain NUM1, active compounds read low",0.909
same,normalized growth,"locus YEL061C, strain CIN8, active compounds read low",0.93
same,normalized growth,"locus YGR078C, strain PAC10, active compounds read low",0.905 (active)
same,normalized growth,[2],0.592 (active)
same,normalized growth,"locus YHR087W, strain rtc3, active compounds read low",0.899 (active)
same,normalized growth,"locus YJR043C, strain POL32, active compounds read low",0.927
same,normalized growth,"locus YJR075W, strain HOC1, active compounds read low",0.923
same,normalized growth,"locus YKL190W, strain CNB1, active compounds read low",0.958
same,normalized growth,"locus YLR039C, strain RIC1, active compounds read low",0.538 (active)
same,normalized growth,"locus YLR058C, strain SHM2 (second series), active compounds read low",0.907 (active)
same,normalized growth,"locus YLR085C, strain ARP6, active compounds read low",0.73 (active)
same,normalized growth,"locus YLR262C, strain YPT6, active compounds read low",0.579 (active)
same,normalized growth,"locus YML094W, strain GIM5, active compounds read low",0.944
same,normalized growth,"locus YMR219W, strain ESC1, active compounds read low",0.933 (active)
same,normalized growth,"locus YMR263W, strain SAP30, active compounds read low",0.96
same,normalized growth,"locus YMR307W, strain GAS1, active compounds read low",0.648 (active)
same,normalized growth,"locus YNL153C, strain GIM3, active compounds read low",0.947
same,normalized growth,"locus YNL298W, strain CLA4 (second series), active compounds read low",0.875
same,normalized growth,"locus YNL322C, strain KRE1, active compounds read low",0.94 (active)
same,normalized growth,"locus YNR030W, strain Alg12, active compounds read low",0.938
same,normalized growth,"locus YOL006C, strain TOP1, active compounds read low",0.615 (active)
same,normalized growth,"locus YPL055C, strain LGE1, active compounds read low",0.919
same,normalized growth,"locus YPL241C, strain CIN2, active compounds read low",0.939
same,normalized growth,"locus YPR135W, strain CTF4, active compounds read low",0.736
